Results published in PubChem BioAssay (Tox21).
Inconclusive results are not listed. The source made the active and inactive calls. Unless noted, the call rests on the fitted dose curve; in most records, active means well fitted curve in the direction sought with a large enough effect in the repeat runs; inconclusive means weak or mixed curves; inactive means no such curve, though single readings can be large; an effect the other way counts as inactive or inconclusive.

Key:
[1] = qHTS assay to identify small molecule antagonists of the vitamin D receptor (VDR) signaling pathway - cell viability counter screen (AID 743225); conditions: VDR-bla HEK293T viability, CellTiter-Glo luminescence, 16 h; series mostly up to 61 µM; further: nearly all actives have a fitted effect of over 50% in size
Procedure, shortened: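 VDR-bla HEK 293T cells, 4 h pre-incubation at 37C, then compound plus 1-alpha,25-dihydroxyvitamin D3 (3 nM final) for 16 h. After the beta-lactamase FRET read, CellTiter-Glo was added to the same wells; luminescence after 30 min at room temperature.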

[2] = qHTS assay to identify small molecule agonists of the NFkB signaling pathway (AID 1159509; active means well fitted curve in the direction sought with a large enough effect in the signal ratio in the repeat runs, not every such curve was filed as active; the % refers to the signal ratio); conditions: NFkB-bla ME-180 cells, beta-lactamase FRET ratio, 5 h; series mostly up to 61 µM
Procedure, shortened: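 Agonist activity was read as beta-lactamase-driven FRET change (460 and 530 nm emission, 405 nm excitation) following 1.5 hr substrate loading at room temperature. Beforehand, ME-180 NFkB-bla reporter cells were treated with compounds for 5 hr at 37 C.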

[3] = qHTS assay to identify small molecule agonists of the endoplasmic reticulum stress response signaling pathway - cell viability counter screen (AID 1159517; calls by dose curve; further: nearly all actives have a fitted effect of over 50% in size); conditions: ESRE-bla HeLa viability, CellTiter-Glo luminescence, 5 h; series mostly up to 61 µM
Procedure, shortened: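 Cpd-treated ESRE-bla HeLa (5 hr, 37 C) → LiveBLAzer 2 hr RT → CellTiter-Glo 30 min RT → luminescence.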

[4] = qHTS assay to identify small molecule antagonists of the retinoid-related orphan receptor gamma (ROR-gamma) signaling pathway - cell viability counter screen (AID 1159520); conditions: Tet-on RORgamma CHO cells viability, ATP luminescence, 16 h; series mostly up to 92.4 µM; further: nearly all actives have a fitted effect of over 50% in size
Procedure, shortened: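 Tet-on ROR gamma CHO cells (1,000/well) were plated 4 hr, given compounds in DMSO for 2 hr at 37 C, then induced with 1 uM final doxycycline for 16 hr. Viability was read as ATP by CellTiter-Glo luminescence after 30 min.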

[5] = molecular target: Nuclear receptor ROR-gamma (Homo sapiens) (UniProt P51449); assay: qHTS assay to identify small molecule antagonists of the retinoid-related orphan receptor gamma (ROR-gamma) signaling pathway (AID 1159521;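 further: CHO cells with doxycycline inducible ROR-gamma driving an RORE luciferase reporter; top concentration of the series differs between compounds; nearly all actives have a fitted effect of over 50% in size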); conditions: Tet-on RORgamma CHO cells, RORE-luciferase, 16 h; series mostly up to 92.4 µM
Procedure, shortened: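 Tet-on RORγ CHO cells carrying a ROR response element–luciferase reporter were pretreated with compounds for 2 h, then induced with 1 uM (final) doxycycline hyclate for 16 h at 37 C. Antagonism was read as decreased ONE-Glo luminescence.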

[6] = qHTS assay to identify small molecule agonists of the AP-1 signaling pathway - cell viability counter screen (AID 1159525; calls by dose curve; further: nearly all actives have a fitted effect of over 55% in size); conditions: ME-180 AP-1-bla cells viability, ATP luminescence, 5 h; series mostly up to 76.8 µM
Procedure, shortened: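 Each titration point was normalised to DMSO and tetra n-octyl ammonium bromide controls. The read was Cell Titer Glo luminescence after 30 min at RT, following 5 h compound exposure of ME-180 AP-1-bla cells at 37 °C.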

[7] = qHTS assay to identify small molecule agonists of the AP-1 signaling pathway (AID 1159526; calls by dose curve); conditions: ME-180 (cervical carcinoma) AP-1-bla reporter, beta-lactamase FRET ratio, 5 h; series mostly up to 76.8 µM
[8] = qHTS assay to identify small molecule agonists of the RXR signaling pathway - cell viability counter screen (AID 1159529); conditions: RXR-alpha-bla HEK293T viability, CellTiter-Glo, 16 h; series mostly up to 76.8 µM; further: nearly all actives have a fitted effect of over 50% in size
Procedure, shortened: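 RXR-alpha-UAS-bla HEK 293T cells in medium with 2% charcoal-stripped FBS were preincubated 5 hr, then exposed to compounds for 16 hr at 37 C. Viability was read as CellTiter-Glo luminescence after 30 min at room temperature.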

[9] = qHTS assay to identify small molecule antagonists of the retinoid acid receptor (RAR) signaling pathway - cell viability counter screen (AID 1159551); conditions: C3RL4 cells viability, ATP luminescence (CellTiter-Glo), 6 h; series mostly up to 92.4 µM; further: nearly all actives have a fitted effect of over 35% in size
Procedure, shortened: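 Cytotoxicity counter screen: ATP content quantified by CellTiter-Glo luminescence in C3RL4 cells treated 6 hr at 37 C with compound and retinol (1 uM final). Cells plated at 1,000/well and cultured overnight before dosing.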

[10] = qHTS assay to identify small molecule antagonists of the retinoic acid receptor (RAR) signaling pathway (AID 1159552; further: nearly all actives have a fitted effect of over 50% in size); conditions: C3RL4 RARE luciferase reporter, retinol-stimulated, 6 h; series mostly up to 92.4 µM
Procedure, shortened: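 RARE-luc C3RL4 cells; cpds + 1 uM (final) retinol, 6 hr, 37 C/5% CO2; luciferase reagent, 30 min RT, luminescence readout. Inhibitors of retinol-driven signal scored.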

[11] = qHTS assay to identify small molecule agonists of the retinoic acid receptor (RAR) signaling pathway (AID 1159553); conditions: C3RL4 RARE luciferase reporter, agonist, 6 h; series mostly up to 73.3 µM
Procedure, shortened: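 Luminescence was measured 30 min after luciferase reagent addition at room temperature. Before that, C3RL4 reporter cells (1,000 per well, plated overnight) were treated with compound for 6 hr at 37 C and 5% CO2.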

[12] = qHTS assay to identify small molecule agonists of the endoplasmic reticulum stress response signaling pathway (AID 1159516; active means well fitted activation curve with a large enough effect in the signal ratio in the repeat runs, not every such curve was filed as active; the % refers to the signal ratio); conditions: ESRE-bla HeLa, ER stress beta-lactamase reporter, 5 h; series mostly up to 61 µM
Procedure, shortened: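 Ratiometric FRET readout (405 nm excitation; 460 and 530 nm emission) of a beta-lactamase gene driven by the ER stress response element, after 2 hr substrate loading. HeLa ESRE-bla cells were seeded overnight and treated with compounds for only 5 hr at 37 C.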

[13] = molecular target: Retinoic acid receptor RXR-alpha (Homo sapiens) (UniProt P19793); assay: qHTS assay to identify small molecule agonists of the RXR signaling pathway (AID 1159527; calls by dose curve; further: nearly all actives have a fitted effect of over 35% in size); conditions: HEK293T RXRa-UAS-bla, beta-lactamase ratio, 16 h; series mostly up to 76.8 µM
Chain of Retinoic acid receptor RXR-alpha (Homo sapiens) (P19793 whole entry, looked up): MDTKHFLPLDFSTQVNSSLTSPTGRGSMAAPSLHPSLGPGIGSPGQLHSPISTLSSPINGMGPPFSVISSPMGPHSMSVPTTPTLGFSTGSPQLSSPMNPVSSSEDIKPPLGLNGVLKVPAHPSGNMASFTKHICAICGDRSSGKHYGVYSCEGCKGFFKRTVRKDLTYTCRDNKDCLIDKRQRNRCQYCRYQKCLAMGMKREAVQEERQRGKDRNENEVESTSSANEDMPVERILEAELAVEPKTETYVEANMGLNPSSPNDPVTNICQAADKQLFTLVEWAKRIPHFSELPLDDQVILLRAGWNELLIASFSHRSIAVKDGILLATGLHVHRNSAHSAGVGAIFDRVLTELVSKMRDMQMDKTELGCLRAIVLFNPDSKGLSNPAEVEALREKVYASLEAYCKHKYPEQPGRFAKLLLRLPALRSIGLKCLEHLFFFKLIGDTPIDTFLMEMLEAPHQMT
Procedure, shortened: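 GeneBLAzer RXR-alpha-UAS-bla HEK 293T cells in medium with 2% charcoal-stripped FBS, pre-incubated 5 hr at 37 C, then exposed to compounds 16 hr. Beta-lactamase reporter read by FRET substrate, 2 hr room temperature, 460/530 nm emission.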

Measured: Potency

CC(C)[N+](C)(CCC(C(N)=O)(c1ccccc1)c1ccccc1)C(C)C
inactive: [1] | [2] | [3] | [4] | [5] | [6] | [7] | [8] | [9] | [10] | [11]

O=c1[nH]c2ccccc2n1C1CCNCC1
inactive: [1] | [2] | [12] | [3] | [4] | [5] | [6] | [7] | [13] | [8] | [9] | [10] | [11]

CCOC(=O)CCl
inactive: [2] | [3] | [5] | [7] | [13] | [8] | [9] | [10] | [11]

CS(=O)(=O)Cl
inactive: [1] | [2] | [12] | [3] | [5] | [6] | [7] | [13] | [8] | [9] | [10] | [11]

COc1ccc(C=O)cc1O
inactive: [1] | [2] | [12] | [3] | [5] | [6] | [7] | [13] | [8] | [9] | [10] | [11]

O=P(O)(O)c1ccccc1
inactive: [1] | [2] | [12] | [3] | [4] | [5] | [6] | [7] | [13] | [8] | [9] | [10] | [11]

COc1ccc2c(C(=O)c3ccc(Cl)cc3)c(C)n(CC(=O)O)c2c1
inactive: [1] | [2] | [12] | [3] | [4] | [5] | [6] | [7] | [8] | [9] | [10] | [11]
